From the supplement of paper PMC12819154, “High-throughput peptide-centric local stability assay extends protein–ligand identification to membrane proteins, tissues and bacteria” (Nature Structural & Molecular Biology, 2025)

Compound: Nc1ncnc2c1ncn2[C@@H]1O[C@H](COP(=O)(O)OP(=O)(O)OP(=O)(O)O)[C@@H](O)[C@H]1O [adenosine 5'-triphosphate]
Assay: log2 fold change of tryptic peptide abundance, ligand vs vehicle (limited proteolysis) (log2 ratio); higher = more trypsin-susceptible (destabilized)
Details: ligand concentration: 5 mM; sample: E. coli desalted lysate; replicate design: treated before aliquoting
Method: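 HT-PELSA: desalted E. coli K-12 BW25113 lysate (with 12 mM MgCl2) incubated with 5 mM ATP (pH 7) or water for 30 min at 25 C, then a 4 min trypsin pulse at 22 C. Peptides were quantified by DIA-MS (4 replicates). Value is the peptide log2 fold change (treated/control); negative = stabilized. Scale: negative = ligand-stabilized region.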
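Note: lysate desalted by size exclusion to strip endogenous ATP, peptide intensities built from DIA-NN precursor signals, and peptides missing any value discarded before comparison.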

Sequence of UniProt P11880 (P11880 whole entry): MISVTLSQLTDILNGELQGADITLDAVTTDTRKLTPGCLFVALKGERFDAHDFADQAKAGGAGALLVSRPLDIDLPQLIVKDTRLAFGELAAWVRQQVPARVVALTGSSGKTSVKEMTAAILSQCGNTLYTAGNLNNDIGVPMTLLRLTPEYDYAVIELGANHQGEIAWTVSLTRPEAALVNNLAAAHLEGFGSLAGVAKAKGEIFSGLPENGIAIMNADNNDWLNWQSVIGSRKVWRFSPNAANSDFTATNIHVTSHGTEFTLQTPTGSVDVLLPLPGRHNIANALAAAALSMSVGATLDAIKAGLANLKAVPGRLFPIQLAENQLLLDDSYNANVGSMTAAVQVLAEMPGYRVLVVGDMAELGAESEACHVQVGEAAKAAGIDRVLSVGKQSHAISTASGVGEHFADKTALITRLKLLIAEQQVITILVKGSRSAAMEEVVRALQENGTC
Sequence of UniProt P76222 (P76222 whole entry): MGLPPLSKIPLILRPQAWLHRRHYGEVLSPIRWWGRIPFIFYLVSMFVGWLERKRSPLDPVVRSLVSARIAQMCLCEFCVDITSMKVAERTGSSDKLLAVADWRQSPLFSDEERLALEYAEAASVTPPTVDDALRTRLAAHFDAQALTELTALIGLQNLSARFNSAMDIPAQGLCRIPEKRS
Sequence of UniProt P76187 (P76187 whole entry): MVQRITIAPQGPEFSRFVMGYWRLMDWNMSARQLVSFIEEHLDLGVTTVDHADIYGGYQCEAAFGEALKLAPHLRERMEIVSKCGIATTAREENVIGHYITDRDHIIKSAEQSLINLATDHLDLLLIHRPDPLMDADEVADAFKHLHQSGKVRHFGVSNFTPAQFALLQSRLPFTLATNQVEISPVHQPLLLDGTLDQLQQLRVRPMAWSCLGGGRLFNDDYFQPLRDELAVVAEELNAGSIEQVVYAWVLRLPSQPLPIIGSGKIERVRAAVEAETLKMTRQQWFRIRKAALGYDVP
Sequence of UniProt P37327 (P37327 whole entry): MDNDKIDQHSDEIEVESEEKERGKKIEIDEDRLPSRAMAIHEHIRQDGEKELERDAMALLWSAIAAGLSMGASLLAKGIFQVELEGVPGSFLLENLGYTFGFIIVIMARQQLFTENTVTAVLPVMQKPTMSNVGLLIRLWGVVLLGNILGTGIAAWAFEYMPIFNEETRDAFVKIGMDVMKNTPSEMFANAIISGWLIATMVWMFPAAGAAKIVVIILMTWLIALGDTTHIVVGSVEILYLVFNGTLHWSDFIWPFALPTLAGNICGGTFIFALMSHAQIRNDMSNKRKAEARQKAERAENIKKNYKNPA
Sequence of UniProt P18392 (P18392 whole entry): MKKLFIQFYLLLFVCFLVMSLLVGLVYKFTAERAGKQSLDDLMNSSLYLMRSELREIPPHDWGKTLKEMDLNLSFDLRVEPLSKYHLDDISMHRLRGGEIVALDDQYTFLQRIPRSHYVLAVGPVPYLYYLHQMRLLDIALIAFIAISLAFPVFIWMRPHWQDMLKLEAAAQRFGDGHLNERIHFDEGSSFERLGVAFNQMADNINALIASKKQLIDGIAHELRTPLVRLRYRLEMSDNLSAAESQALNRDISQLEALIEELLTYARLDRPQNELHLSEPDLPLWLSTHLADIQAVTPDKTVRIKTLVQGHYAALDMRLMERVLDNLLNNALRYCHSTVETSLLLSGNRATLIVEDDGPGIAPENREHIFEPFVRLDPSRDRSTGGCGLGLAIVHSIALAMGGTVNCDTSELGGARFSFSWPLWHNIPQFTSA
Sequence of UniProt P09029 (P09029 whole entry): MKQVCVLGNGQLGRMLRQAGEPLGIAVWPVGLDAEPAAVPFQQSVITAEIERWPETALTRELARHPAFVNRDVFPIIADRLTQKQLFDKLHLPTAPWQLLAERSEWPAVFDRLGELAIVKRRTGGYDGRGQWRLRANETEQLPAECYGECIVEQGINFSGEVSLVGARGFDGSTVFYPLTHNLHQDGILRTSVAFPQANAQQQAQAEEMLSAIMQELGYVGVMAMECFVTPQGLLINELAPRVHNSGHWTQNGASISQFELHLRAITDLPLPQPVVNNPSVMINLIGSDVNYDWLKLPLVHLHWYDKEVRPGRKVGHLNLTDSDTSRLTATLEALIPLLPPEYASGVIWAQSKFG
Sequence of UniProt P39285 (P39285 whole entry): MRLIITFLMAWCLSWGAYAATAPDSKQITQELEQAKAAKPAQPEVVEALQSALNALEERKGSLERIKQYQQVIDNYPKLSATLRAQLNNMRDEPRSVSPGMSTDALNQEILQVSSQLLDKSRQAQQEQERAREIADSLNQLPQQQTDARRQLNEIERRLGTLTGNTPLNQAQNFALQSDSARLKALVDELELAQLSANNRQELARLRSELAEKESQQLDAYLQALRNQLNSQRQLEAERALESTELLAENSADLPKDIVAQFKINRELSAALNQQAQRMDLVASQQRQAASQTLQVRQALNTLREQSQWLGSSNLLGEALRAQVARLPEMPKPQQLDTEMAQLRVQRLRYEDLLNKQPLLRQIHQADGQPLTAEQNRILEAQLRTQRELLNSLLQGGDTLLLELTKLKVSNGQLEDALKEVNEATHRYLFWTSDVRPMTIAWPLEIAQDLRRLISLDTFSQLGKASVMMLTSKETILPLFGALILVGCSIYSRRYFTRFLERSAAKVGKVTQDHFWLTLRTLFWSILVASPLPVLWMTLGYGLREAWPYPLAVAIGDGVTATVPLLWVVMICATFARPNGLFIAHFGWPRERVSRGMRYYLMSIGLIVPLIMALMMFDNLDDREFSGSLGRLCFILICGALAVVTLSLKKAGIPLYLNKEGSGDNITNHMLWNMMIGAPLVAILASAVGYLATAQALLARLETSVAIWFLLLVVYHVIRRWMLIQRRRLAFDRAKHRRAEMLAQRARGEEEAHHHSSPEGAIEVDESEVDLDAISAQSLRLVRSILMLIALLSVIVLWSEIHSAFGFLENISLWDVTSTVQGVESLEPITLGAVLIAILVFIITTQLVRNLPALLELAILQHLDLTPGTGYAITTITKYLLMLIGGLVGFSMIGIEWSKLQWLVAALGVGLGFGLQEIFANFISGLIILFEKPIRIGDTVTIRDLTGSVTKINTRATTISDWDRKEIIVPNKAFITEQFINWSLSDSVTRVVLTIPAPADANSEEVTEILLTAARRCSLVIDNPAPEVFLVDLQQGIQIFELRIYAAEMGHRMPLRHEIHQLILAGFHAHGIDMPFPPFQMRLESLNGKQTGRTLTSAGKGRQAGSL
Sequence of UniProt P27240 (P27240 whole entry): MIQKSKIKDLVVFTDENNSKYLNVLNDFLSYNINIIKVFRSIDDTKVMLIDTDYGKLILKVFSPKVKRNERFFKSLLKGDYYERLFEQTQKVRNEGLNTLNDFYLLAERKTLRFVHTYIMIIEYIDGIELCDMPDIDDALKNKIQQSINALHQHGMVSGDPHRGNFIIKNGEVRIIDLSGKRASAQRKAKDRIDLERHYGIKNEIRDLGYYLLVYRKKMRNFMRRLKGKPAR
Sequence of UniProt P0AA37 (P0AA37 whole entry): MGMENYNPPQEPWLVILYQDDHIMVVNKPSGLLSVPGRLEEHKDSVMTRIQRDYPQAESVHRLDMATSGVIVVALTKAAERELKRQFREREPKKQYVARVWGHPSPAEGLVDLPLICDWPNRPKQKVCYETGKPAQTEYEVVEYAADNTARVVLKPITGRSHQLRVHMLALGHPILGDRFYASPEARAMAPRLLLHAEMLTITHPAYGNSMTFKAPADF
Sequence of UniProt P39280 (P39280 whole entry): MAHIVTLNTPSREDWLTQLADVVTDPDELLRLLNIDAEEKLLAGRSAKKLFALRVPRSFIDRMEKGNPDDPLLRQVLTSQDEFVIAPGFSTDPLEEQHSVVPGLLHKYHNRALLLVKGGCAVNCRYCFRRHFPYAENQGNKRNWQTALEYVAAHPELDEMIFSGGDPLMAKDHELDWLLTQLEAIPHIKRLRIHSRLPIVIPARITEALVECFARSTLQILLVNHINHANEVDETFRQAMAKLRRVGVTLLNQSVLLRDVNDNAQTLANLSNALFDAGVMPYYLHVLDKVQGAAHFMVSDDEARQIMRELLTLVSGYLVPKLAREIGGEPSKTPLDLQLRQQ
Sequence of UniProt P27431 (P27431 whole entry): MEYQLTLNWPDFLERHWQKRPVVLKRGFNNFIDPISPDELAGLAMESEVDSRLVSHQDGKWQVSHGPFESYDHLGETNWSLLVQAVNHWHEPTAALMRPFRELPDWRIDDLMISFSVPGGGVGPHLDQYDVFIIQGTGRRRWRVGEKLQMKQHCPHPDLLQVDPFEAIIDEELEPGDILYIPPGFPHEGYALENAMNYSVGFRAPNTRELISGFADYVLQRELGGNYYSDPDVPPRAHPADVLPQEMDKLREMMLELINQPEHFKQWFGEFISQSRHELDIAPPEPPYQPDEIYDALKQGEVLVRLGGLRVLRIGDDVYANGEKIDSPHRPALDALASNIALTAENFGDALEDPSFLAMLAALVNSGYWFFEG
Sequence of UniProt P0A7Y8 (P0A7Y8 whole entry): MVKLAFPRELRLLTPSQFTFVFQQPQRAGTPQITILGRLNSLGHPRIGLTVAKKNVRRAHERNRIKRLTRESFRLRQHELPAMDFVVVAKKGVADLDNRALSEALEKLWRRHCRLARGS
Sequence of UniProt P64636 (P64636 whole entry): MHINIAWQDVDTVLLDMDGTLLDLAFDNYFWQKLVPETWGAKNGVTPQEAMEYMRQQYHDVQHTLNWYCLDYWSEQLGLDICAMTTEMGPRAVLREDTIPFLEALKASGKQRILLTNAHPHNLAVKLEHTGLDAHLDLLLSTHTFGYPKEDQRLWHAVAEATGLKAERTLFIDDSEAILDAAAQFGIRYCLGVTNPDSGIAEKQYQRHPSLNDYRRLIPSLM
Sequence of UniProt P64602 (P64602 whole entry): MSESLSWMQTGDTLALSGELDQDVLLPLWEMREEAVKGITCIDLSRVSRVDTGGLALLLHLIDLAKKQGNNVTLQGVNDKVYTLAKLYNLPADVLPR

Target	log2 fold change
UniProt P39285 (peptide sequence: IYAAEMGHR, peptide start residue: 1044)	0.638
UniProt P06612 (peptide sequence: ADHIYLATDLDREGEAIAWHLR, peptide start residue: 103)	-1.02
UniProt P77395 (peptide sequence: RQLYALLY, peptide start residue: 277)	0.6
MurF (peptide sequence: VVALTGSSGK, peptide start residue: 102) (UniProt P11880)	-1.5
UniProt P37327 (peptide sequence: AMAIHEHIR, peptide start residue: 37)	-0.62
UniProt P77608 (peptide sequence: AAEQGEAIAPLR, peptide start residue: 16)	0.736
UniProt P09029 (peptide sequence: DVFPIIADR, peptide start residue: 72)	-2.73
UniProt P18392 (peptide sequence: EHIFEPFVR, peptide start residue: 367)	-1.71
UniProt P64636 (peptide sequence: EDTIPFLEALK, peptide start residue: 96)	0.412
UniProt P37182 (peptide sequence: ESGVEAIPR, peptide start residue: 151)	0.522
UniProt Q46857 (peptide sequence: DLADKYGK, peptide start residue: 204)	-0.885
UniProt P18776 (peptide sequence: PICVESCPLR, peptide start residue: 139)	-1.14
UniProt P23837 (peptide sequence: EITEQYEGK, peptide start residue: 451)	-1.72
UniProt P0A7Y8 (peptide sequence: KGVADLDNR, peptide start residue: 91)	0.915
UniProt P31475 (peptide sequence: AHLNTLMAEMAALKENFRR, peptide start residue: 132)	0.66
UniProt P36547 (peptide sequence: TANLHHLYHEPLPENLK, peptide start residue: 6)	-0.813
UniProt P76187 (peptide sequence: HFGVSNFTPAQFALLQSR, peptide start residue: 154)	-0.944
UniProt P77544 (peptide sequence: QIQAWLR, peptide start residue: 104)	0.878
UniProt P21866 (peptide sequence: RHSATTAPDPLVK, peptide start residue: 118)	1.65
UniProt P0AA37 (peptide sequence: LLLHAEMLTITHPAYGNSMTFK, peptide start residue: 193)	-0.465

Target	log2 fold change
UniProt P03813 (peptide sequence: YTMEQDFYR, peptide start residue: 127)	-0.699
UniProt P0A9L3 (peptide sequence: VINQGEGAIPARTDR, peptide start residue: 108)	0.513
UniProt P17888 (peptide sequence: TNYAVSGER, peptide start residue: 188)	-1.98
UniProt P23538 (peptide sequence: QVKIEDVPQEQR, peptide start residue: 278)	-2.56
UniProt P33602 (peptide sequence: IAPYYHLFGSDELSQR, peptide start residue: 812)	0.28
UniProt P77499 (peptide sequence: SVNVGFSGGEK, peptide start residue: 141)	-0.896
UniProt P21645 (peptide sequence: KTAALVMNIDDMSKR, peptide start residue: 315)	-0.565
UniProt P61887 (peptide sequence: FGVVEFDDNFR, peptide start residue: 143)	-0.44
UniProt P77307 (peptide sequence: HQLVVTQLK, peptide start residue: 249)	-0.533
UniProt P39452 (peptide sequence: IIDTYAEATR, peptide start residue: 646)	-1.19
UniProt P27240 (peptide sequence: IKDLVVFTDENNSK, peptide start residue: 7)	-0.431
UniProt P76043 (peptide sequence: ACSEPNPDYPR, peptide start residue: 284)	-1.41
UniProt P05804 (peptide sequence: DKNHPSVVMWSIANEPDTRPQGAR, peptide start residue: 399)	-0.737
UniProt P64602 (peptide sequence: GITCIDLSR, peptide start residue: 38)	0.802
UniProt P24203 (peptide sequence: ILLTKTDVAGEAEKLHER, peptide start residue: 155)	1.26
UniProt P27431 (peptide sequence: EMMLELINQPEHFK, peptide start residue: 252)	0.714
UniProt P0AA41 (peptide sequence: LLAQQFEQHQIQKR, peptide start residue: 72)	-1.05
UniProt P76222 (peptide sequence: LLAVADWR, peptide start residue: 97)	-0.698
UniProt P31554 (peptide sequence: GNIMWENEFR, peptide start residue: 268)	-0.46
UniProt P39280 (peptide sequence: IHSRLPIVIPAR, peptide start residue: 193)	1.51
